Measured values reported in PubChem BioAssay AID1159580 (chemical genetic matrix, 2015).
“And” between values parts separate entries of the source, which are not always exact repeats. Identical values can stand only once. Hit rate of the full screen: of about 5,500 compounds, about 2,000 (36%) were called active. Inconclusive results (about 18%) are left out. No stated cut-off is given here; in the data, active means normalized growth mostly below about 0.91 (no sharp cut-off); inconclusive means no clear call, values can overlap the other calls; inactive means mostly above about 0.92. This is one part of the list.

Assay: chemical genetic growth profiling, strain panel (AID 1159580);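 further: tested at 20 µM; growth read once vehicle control cultures reached saturation at 30 °C; 1 = growth at the plate median or of vehicle wells; lower values mean less growth of the strain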
Conditions: S. cerevisiae deletion strains, growth OD

Measured: normalized growth

CS(=O)(=O)Nc1ccc([N+](=O)[O-])cc1Oc1ccccc1
inactive: locus YAL013W, strain DEP1, hits give low values 0.986 and 1 | locus YAL021C, strain ccr4, hits give low values 0.991 | locus YAL026C, strain drs2, hits give low values 0.991 | locus YAL030W, strain snc1, hits give low values 1 | locus YAL040C, strain CLN3, hits give low values 1 | locus YBL061C, strain skt5, hits give low values 0.994 | locus YBR009C, strain hhf1, hits give low values 0.971 | locus YBR021W, strain FUR4, hits give low values 0.994 | locus YBR023C, strain chs3, hits give low values 0.984 | locus YBR171W, strain sec66, hits give low values 0.988 | locus YBR229C, strain ROT2, hits give low values 0.958 | locus YBR231C, strain swc5, hits give low values 0.993 | locus YBR279W, strain paf1, hits give low values 0.994 | locus YCL011C, strain gbp2, hits give low values 0.996 | locus YCL016C, strain dcc1, hits give low values 0.997 | locus YCL029C, strain bik1, hits give low values 0.97 | locus YCL061C, strain MRC1 (second series), hits give low values 1.01 | locus YCL061C, strain MRC1, hits give low values 1 | locus YCL069W, strain vba3, hits give low values 0.997 | locus YCR088W, strain abp1, hits give low values 0.999 | locus YDL005C, strain med2, hits give low values 0.991 | locus YDL035C, strain GPR1, hits give low values 0.976 | locus YDL040C, strain nat1, hits give low values 0.985 | locus YDL074C, strain BRE1, hits give low values 0.944 | locus YDL101C, strain DUN1, hits give low values 0.964 | locus YDL134C, strain PPH21, hits give low values 0.999 | locus YDL185W, strain tfp1, hits give low values 0.971 | locus YDL192W, strain arf1, hits give low values 0.966 | locus YDR001C, strain nth1, hits give low values 0.993 | locus YDR069C, strain doa4, hits give low values 1.02 | locus YDR101C, strain arx1, hits give low values 0.98 | locus YDR137W, strain rgp1, hits give low values 0.857 | locus YDR150W, strain NUM1, hits give low values 0.983 and 1.02 | locus YDR159W, strain sac3, hits give low values 0.977 | locus YDR162C, strain NBP2, hits give low values 0.979 | locus YDR195W, strain ref2 1.01 | locus YDR297W, strain sur2, hits give low values 0.991 | locus YDR318W, strain mcm21, hits give low values 0.991 | locus YDR334W, strain swr1, hits give low values 1 | locus YDR335W, strain msn5, hits give low values 0.993 | locus YDR363W, strain ESC2, hits give low values 0.994 | locus YDR388W, hits give low values 0.977 | locus YDR392W, strain spt3, hits give low values 0.904 | locus YDR502C, strain sam2, hits give low values 0.943 | locus YEL003W, strain gim4, hits give low values 0.999 | locus YEL037C, strain rad23, hits give low values 0.995 | locus YEL061C, strain CIN8 (second series), hits give low values 0.988 | locus YEL061C, strain CIN8, hits give low values 0.979 | locus YER002W, strain NOP16, hits give low values 0.997 | locus YER015W, strain faa2, hits give low values 0.994 | locus YER016W, strain bim1, hits give low values 0.991 | locus YER110C, hits give low values 0.986 | locus YER111C, strain swi4, hits give low values 0.978 | locus YER155C, strain BEM2 (second series), hits give low values 0.991 | locus YER155C, strain BEM2, hits give low values 1 | locus YER167W, strain BCK2, hits give low values 1 | locus YFR010W, strain ubp6, hits give low values 1 | locus YGL078C, strain dbp3, hits give low values 0.978 | locus YGL086W, strain mad1, hits give low values 0.969 | locus YGL167C, strain pmr1, hits give low values 0.988 | locus YGL173C, strain kem1, hits give low values 0.995 | locus YGL227W, strain vid30, hits give low values 0.997 | locus YGL240W, strain doc1, hits give low values 0.995 | locus YGL248W, strain PDE1, hits give low values 0.946 | locus YGL253W, strain hxk2, hits give low values 1.01 | locus YGR078C, strain PAC10, hits give low values 0.96 and 1.02 | locus YGR135W, strain pre9, hits give low values 1.02 | locus YGR229C, strain SMI1, hits give low values 0.971 | locus YGR252W, strain gcn5, hits give low values 0.92 | locus YHR013C, strain ard1, hits give low values 0.967 | locus YHR027C, strain rpn1, hits give low values 0.995 | locus YHR030C, strain SLT2, hits give low values 0.995 and 1.02 | locus YHR079C, strain IRE1 (second series), hits give low values 0.977 | locus YHR079C, strain IRE1, hits give low values 1.04 | locus YHR094C, strain hxt1, hits give low values 0.98 | locus YHR129C, strain ARP1, hits give low values 0.987 | locus YHR142W, strain chs7, hits give low values 0.991 | locus YHR200W, strain rpn10, hits give low values 0.972 | locus YIL066C, strain RNR3, hits give low values 0.964 | locus YIL073C, strain SPO22, hits give low values 0.969 | locus YIL125W, strain kgd1, hits give low values 0.98 | locus YIR030C, strain dcg1, hits give low values 0.976 | locus YJL092W, strain hpr5, hits give low values 0.997 | locus YJL095W, strain BCK1 (second series), hits give low values 0.993 | locus YJL095W, strain BCK1, hits give low values 0.956 and 1.04 | locus YJL115W, strain asf1, hits give low values 0.999 | locus YJL129C, strain trk1, hits give low values 0.979 | locus YJL134W, strain LCB3, hits give low values 0.991 | locus YJL154C, strain vps35, hits give low values 0.992 | locus YJL164C, strain tpk1, hits give low values 0.992 | locus YJL166W, strain qcr8, hits give low values 0.997 | locus YJL168C, strain set2, hits give low values 0.98 | locus YJL187C, strain SWE1 (second series), hits give low values 0.949 | locus YJL187C, strain SWE1, hits give low values 0.996 | locus YJR043C, strain POL32, hits give low values 0.911
